These results are taken from PubChem BioAssay (Tox21).

Assay [1] can be described thus: qHTS assay to identify small molecule antagonists of the thyroid receptor (TR) signaling pathway - cell viability counter screen (AID 743064). Note: nearly all actives have a fitted effect of over 50% in size. Note: potency is the fitted concentration of half-maximal effect. Summed up:
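Viability of T3-stimulated (1 nM final) GH3.TRE-Luc cells is measured by CellTiter-Fluor fluorescence after 23.5 h compound exposure at 37 °C plus 30 min reagent incubation.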
(In qHTS, concentration-response curves come from the screen itself.)

Assay [2] is described as follows: qHTS assay to identify small molecule antagonists of the thyroid receptor (TR) signaling pathway (AID 743065). Note: nearly all actives have a fitted effect of over 55% in size. Note: potency is the fitted concentration of half-maximal effect. In outline: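 GH3.TRE-Luc rat pituitary cells (two TREs driving luciferase) were dosed with compound, then stimulated with 1 nM T3 (final) for 23.5 h at 37 C. ONE-Glo luminescence was the read-out, with CellTiter-Fluor fluorescence as the cytotoxicity counter-screen.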

Assay [3] deals with thyroid hormone receptor (rat, GH3 cells). Description: qHTS assay to identify small molecule agonists of the thyroid receptor (TR) signaling pathway (AID 743066; calls by dose curve).
Assay [4] is described as follows: qHTS assay to identify small molecule antagonists of the estrogen receptor alpha (ER-alpha) signaling pathway - cell viability counter screen (AID 743074; calls by dose curve;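 note: HEK293 cells carrying ER-alpha-UAS-bla reporter stimulated with 17beta-estradiol; nearly all actives have a fitted effect of over 45% in size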).
Assay [5] in a line: qHTS assay to identify small molecule antagonists of the estrogen receptor alpha (ER-alpha) signaling pathway using the BG1 cell line - cell viability counter screen (AID 743081).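 Note: compound given together with 17beta-estradiol as the ER stimulus; nearly all actives have a fitted effect of over 45% in size.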 Note: potency is the fitted concentration of half-maximal effect.
For another assay, the target named is Aromatase (Homo sapiens) (UniProt P11511). Description: qHTS assay to identify aromatase inhibitors (AID 743083). Note: nearly all actives have a fitted effect of over 55% in size. Note: potency is the fitted concentration of half-maximal effect.
Aromatase (Homo sapiens), sequence (P11511 whole entry, looked up): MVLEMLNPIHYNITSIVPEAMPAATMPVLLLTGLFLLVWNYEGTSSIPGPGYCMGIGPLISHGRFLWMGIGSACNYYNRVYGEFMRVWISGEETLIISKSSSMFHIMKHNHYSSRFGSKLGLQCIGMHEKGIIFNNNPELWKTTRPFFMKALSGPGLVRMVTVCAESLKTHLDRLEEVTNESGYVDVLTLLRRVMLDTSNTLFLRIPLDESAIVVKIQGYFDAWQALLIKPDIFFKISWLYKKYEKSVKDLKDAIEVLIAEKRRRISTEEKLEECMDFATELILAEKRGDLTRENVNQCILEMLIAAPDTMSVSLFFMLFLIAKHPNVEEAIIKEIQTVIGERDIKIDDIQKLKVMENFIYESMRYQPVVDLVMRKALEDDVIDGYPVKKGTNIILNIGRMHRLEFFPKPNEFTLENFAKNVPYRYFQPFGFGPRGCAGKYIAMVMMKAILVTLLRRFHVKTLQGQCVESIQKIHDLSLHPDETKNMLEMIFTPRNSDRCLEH
Assay [6] in a line: qHTS assay to identify small molecule antagonists of the estrogen receptor alpha (ER-alpha) signaling pathway using the BG1 cell line (AID 743080; calls by dose curve;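 note: BG1 cells stimulated with 17beta-estradiol alongside compound; nearly all actives have a fitted effect of over 25% in size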; note: potency is the fitted concentration of half-maximal effect). In outline: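 After 5 days in phenol-red-free 10% charcoal-stripped FBS medium, BG1-Luc-4E2 cells were seeded, left 24 h at 37 C, co-treated with compounds and 17beta-estradiol for 21.5 h, then assayed for viability and luciferase.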

Assay [7] addresses Estrogen receptor (Homo sapiens) (UniProt P03372). Description: qHTS assay to identify small molecule antagonists of the estrogen receptor alpha (ER-alpha) signaling pathway (AID 743069; active = well fitted curve in the direction sought with a large enough effect in the signal ratio in the repeat runs, not every such curve was filed as active; inconclusive = weak or mixed curves, or effect the other way; inactive = no such curve, though single readings can be large or run the other way; the % refers to the signal ratio; note: potency is the fitted concentration of half-maximal effect). Summed up:
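HEK293 ER-alpha-UAS-bla GripTite cells, held overnight in 2% charcoal-stripped FBS, 5,000 cells/well, preincubated 4 h, then compound plus 17beta-estradiol for 18 h at 37C. Beta-lactamase read by LiveBLAzer B/G FRET substrate, 2 h at room temperature.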

The target is the same in assay [8]. Briefly: qHTS assay to identify small molecule agonists of the estrogen receptor alpha (ER-alpha) signaling pathway (AID 743075; calls by dose curve).
The target is the same in assay [9]. Description: qHTS assay to identify small molecule agonists of the estrogen receptor alpha (ER-alpha) signaling pathway using the BG1 cell line (AID 743079). Note: nearly all actives have a fitted effect of over 20% in size. Note: potency is the fitted concentration of half-maximal effect. Particulars: BG1Luc4E2 cells, ERE-luciferase agonist, 22 h; activation: at 70.3 µM (top of the series).

Values joined by “and” are separate entries in the source; they are usually repeats but may differ in a detail not shown here. Identical values can stand only once. Some structures have more than one record in an assay (separate samples or runs), and their calls can disagree. Active and inactive are the calls of the source. Unless noted, calls come from the whole dose curve; as a rule, active = well fitted curve in the direction sought with a large enough effect in the repeat runs; inconclusive = weak or mixed curves; inactive = no such curve, though single readings can be large; an effect the other way counts as inactive or inconclusive.

Estrogen receptor (Homo sapiens), sequence (P03372 whole entry, looked up): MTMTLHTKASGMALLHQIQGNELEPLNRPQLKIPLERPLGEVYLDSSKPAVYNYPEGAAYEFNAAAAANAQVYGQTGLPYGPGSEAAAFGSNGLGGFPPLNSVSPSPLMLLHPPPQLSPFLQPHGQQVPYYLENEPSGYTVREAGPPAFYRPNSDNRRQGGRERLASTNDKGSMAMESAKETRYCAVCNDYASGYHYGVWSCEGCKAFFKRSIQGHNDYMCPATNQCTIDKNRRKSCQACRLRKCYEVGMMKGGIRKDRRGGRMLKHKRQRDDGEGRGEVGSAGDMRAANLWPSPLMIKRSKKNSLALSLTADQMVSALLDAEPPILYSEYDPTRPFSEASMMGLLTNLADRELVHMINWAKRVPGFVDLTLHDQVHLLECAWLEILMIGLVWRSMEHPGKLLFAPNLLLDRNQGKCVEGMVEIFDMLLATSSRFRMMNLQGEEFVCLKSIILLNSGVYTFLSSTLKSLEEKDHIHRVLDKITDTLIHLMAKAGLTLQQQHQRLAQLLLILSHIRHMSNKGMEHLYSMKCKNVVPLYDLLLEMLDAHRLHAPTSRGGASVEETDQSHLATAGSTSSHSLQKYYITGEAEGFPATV

In the case of `CCOC(=O)OC(C)OC(=O)[C@@H]1N2C(=O)[C@@H](NC(=O)[C@H](N)c3ccccc3)[C@H]2SC1(C)C` (stereo partly specified), the Potency result (in assay [1]; in [2]; in [4]; in assay [5]; with Aromatase (Homo sapiens)) was “inactive” throughout. Moreover, the compound was classed as inactive in [3].
With `CC[C@]1(O)C[C@H]2CN(CCc3c([nH]c4ccccc34)[C@@](C(=O)OC)(c3cc4c(cc3OC)N(C=O)[C@H]3[C@@](O)(C(=O)OC)[C@H](OC(C)=O)[C@]5(CC)C=CCN6CC[C@]43[C@@H]65)C2)C1`, the figures for the Potency in [1], in assay [2] and in assay [6] were 0.106 µM (active), 0.0944 µM (active) and 0.0531 µM (active), respectively. For the same compound, the compound was classed as inactive in [3]. Also, the Potency entry (in assay [5]; with Aromatase (Homo sapiens)) was “inactive” each time.
Take `CN1C[C@H](C(=O)N[C@]2(C)O[C@@]3(O)[C@@H]4CCCN4C(=O)[C@H](Cc4ccccc4)N3C2=O)C[C@@H]2c3cccc4[nH]cc(c34)C[C@H]21`: the Potency in assay [1] was 21.1 µM (active); in assay [2], 26.6 µM (active). In addition, the Potency entry (in [7]; in assay [4]; in [8]; in assay [6]; in assay [5]; with Aromatase (Homo sapiens)) was “inactive” each time.
`O=C(/C=C/c1ccccc1)OCCc1ccccc1`: the Potency result (in [1]; in assay [4]; in assay [8]; in assay [5]; in the assay with Aromatase (Homo sapiens)) was “inactive” throughout. Besides, the compound was classed as inactive in assay [3]. The Potency in assay [9] is 4.86 µM (active).
As to `C=Cc1ccc(S(=O)(=O)O)cc1`, the Potency entry in assay [1] was “inactive and 9.69 µM (active)”; in [9], 23.7 µM (active) and inactive. The outcome in assay [3] was inactive. The Potency result (in assay [7]; in assay [4]; in [8]; in assay [6]; in [5]; with Aromatase (Homo sapiens)) was “inactive” in each case.
In the case of `O=C1c2ccccc2C(=O)C1c1nc2ccccc2c(Br)c1O`, the Potency entry (in assay [1]; in assay [4]; in [8]; in assay [9]; in [5]; with Aromatase (Homo sapiens)) was “inactive” each time. In addition, in assay [3], the call was inactive.
As for `CC(C)(O)c1ccc(CNC(=O)c2cccnc2Oc2ccc3nonc3c2)cc1`, the Potency result (in [1]; in assay [4]; in assay [8]; in assay [6]; in assay [5]; with Aromatase (Homo sapiens)) was “inactive” in each case. Further, in assay [3], the compound was called inactive.
For `CCCCN1CCCC1C(=O)Nc1c(C)cc(C)cc1C` (stereo unspecified), the Potency entry in assay [1], in [4], in assay [8], in [9], in assay [6] and in assay [5] was “inactive” throughout. The Potency entry with Aromatase (Homo sapiens) is “inactive”. In assay [3], the compound was called inactive.
`C[C@@H](O)[C@H]1C(=O)N2C(C(=O)O)=C([C@H]3CCCO3)S[C@H]12`: the Potency result in assay [1], in [7], in assay [4], in assay [8], in assay [9] and in assay [6] was “inactive” each time. The Potency result (in [5]; with Aromatase (Homo sapiens)) was “inactive” in each case. In addition, in assay [3], the call was inactive.
Take `Cc1c(C)c2c(c(C)c1OC(=O)CCC(=O)OCCO)CC[C@@](C)(CCC[C@H](C)CCC[C@H](C)CCCC(C)C)O2`: the Potency in assay [1] was 11.9 µM (active); in [2], 23.7 µM (active); in [7] it was 9.52 µM [inconclusive] (active). The Potency result in assay [8], in assay [9] and in assay [5] was “inactive” each time.
Consider `CC(=O)OCC[N+](C)(C)C`, for which the Potency result (in assay [1]; in assay [4]; in assay [5]; in the assay with Aromatase (Homo sapiens)) was “inactive” in each case. For the same compound, the compound was classed as inactive in assay [3].
Consider `CCCCCCCCC(CCCCCC)C(=O)O` (stereo unspecified), for which the Potency entry in assay [1], in [4] and in [5] was “inactive” throughout. Further, in assay [3], the call was inactive.
As to `O=[N+]([O-])c1cc(C2CCCCC2)c(O)c([N+](=O)[O-])c1`, the Potency in [1] is 9.66 µM (active); in [2], 3.85 µM (active); in [7] it was 6.15 µM [inconclusive] (active); in assay [5], 6.09 µM (active); in the assay with Aromatase (Homo sapiens), 17.2 µM (active). Also, the Potency entry in assay [8] is “inactive”.
As to `Cc1cccc(O)c1N`, the Potency result (in assay [1]; in [4]; in assay [5]; with Aromatase (Homo sapiens)) was “inactive” each time. Moreover, the compound was classed as inactive in assay [3].
In the case of `C[C@@H]1CC(=O)NN=C1c1ccc(NN=C(C#N)C#N)cc1`, the Potency in assay [1] was 15 µM (active); in assay [2] it was 13.3 µM (active); in [5], 23.7 µM (active); in the assay with Aromatase (Homo sapiens), 29.8 µM (active). Besides, the Potency entry in [7], in assay [4], in assay [8] and in assay [6] was “inactive” in each case.
`C(=C\c1ccccc1)/c1ccccc1`: the Potency entry (in assay [1]; in assay [7]; in [4]; in [8]; in [5]; in the assay with Aromatase (Homo sapiens)) was “inactive” throughout. Moreover, the outcome in [3] was inactive. Moreover, the Potency in assay [9] is 60.6 µM (active).
On to `CC(C)C[C@H](NC(=O)[C@H](CCc1ccccc1)NC(=O)CN1CCOCC1)C(=O)N[C@@H](Cc1ccccc1)C(=O)N[C@@H](CC(C)C)C(=O)[C@@]1(C)CO1`, for which the Potency in [1] is 0.0422 µM (active); in assay [2] it was 0.0298 µM (active); in assay [7] it was 0.601 µM [inconclusive] (active); in assay [6], 0.188 µM (active); with Aromatase (Homo sapiens), 0.0335 µM (active). Also, in [5], the Potency entry is “inactive”.
Take `O=[N+]([O-])c1ccc(O/N=C/c2cc(Br)c(O)c(Br)c2)c([N+](=O)[O-])c1`: the Potency in assay [1] is 10.8 µM (active); in [2] it was 9.64 µM (active). In addition, in assay [3], the result was inactive. Moreover, the Potency entry in the assay with Aromatase (Homo sapiens) is “inactive”.
For `CC=C(Cl)Cl`, the Potency entry in assay [1], in assay [7], in assay [4], in assay [9], in [6] and in [5] was “inactive” in each case. Further, the Potency result in the assay with Aromatase (Homo sapiens) was “inactive”. Also, in [3], the compound was called inactive.
As for `CC[N+](CC)(CCNC(=O)C(=O)NCC[N+](CC)(CC)Cc1ccccc1Cl)Cc1ccccc1Cl`, the Potency result in [1], in assay [7], in assay [4], in assay [8], in [6] and in [5] was “inactive” in each case. For the same compound, the Potency entry with Aromatase (Homo sapiens) is “inactive”. In addition, the compound was classed as inactive in assay [3].
For the compound `CC(=O)N/N=C/c1ccc([N+](=O)[O-])o1`, the Potency was 18.8 µM (active) in assay [1] and 16.8 µM (active) in assay [2]. The Potency entry in [7], in assay [4], in assay [8], in [6] and in assay [5] was “inactive” throughout.
Turning to `CC(C)=CCC1C(=O)N(c2ccccc2)N(c2ccccc2)C1=O`, the Potency entry (in assay [1]; in assay [4]; in assay [8]; in assay [5]; with Aromatase (Homo sapiens)) was “inactive” each time. The call in assay [3] was inactive.
For `CC(C)Nc1cccnc1N1CCN(C(=O)c2cc3cc(NS(C)(=O)=O)ccc3[nH]2)CC1`, the Potency entry in assay [1], in assay [7], in assay [4], in [8], in assay [9] and in [6] was “inactive” each time. Besides, the Potency entry (in assay [5]; with Aromatase (Homo sapiens)) was “inactive” each time. Besides, the result in assay [3] was inactive.
For `OCCOCC#CCOCCO`, the Potency result in assay [1], in assay [7], in assay [4], in assay [8], in assay [9] and in assay [6] was “inactive” each time. In addition, the Potency result (in assay [5]; with Aromatase (Homo sapiens)) was “inactive” in each case. Besides, the result in [3] was inactive.
Consider `OCCN1CCN(CCCN2c3ccccc3Sc3ccc(Cl)cc32)CC1`, for which the Potency in assay [1] is 3.59 µM (active); in assay [2], 5.07 µM (active). The Potency entry in [7], in assay [4], in assay [8], in [9], in assay [6] and in assay [5] was “inactive” throughout. For the same compound, the Potency entry with Aromatase (Homo sapiens) is “inactive”.
On to `COC(=O)C1=C(C)NC(C)=C(C(=O)O[C@@H]2CCCN(Cc3ccccc3)C2)[C@@H]1c1cccc([N+](=O)[O-])c1`, for which the Potency in assay [1] is 26.6 µM (active); in assay [2], 11.9 µM (active); in [7], 26.8 µM [inhibitor] (active); with Aromatase (Homo sapiens), 29.8 µM (active). Moreover, the Potency entry in assay [4], in [8], in [9] and in assay [6] was “inactive” each time.
On to `CCOC(=O)c1ccc(C#Cc2ccc3c(c2)C(C)(C)CCS3)nc1`, for which the Potency result in assay [1], in assay [4] and in assay [5] was “inactive” throughout. Besides, the result in assay [3] was inactive.
As for `O=C1CCCCCCCCCCOCCCCO1`, the Potency result in assay [1], in assay [4] and in [5] was “inactive” in each case. Also, in assay [3], the call was inactive.
On to `O=C1c2ccccc2C(=O)c2c(O)c(O)cc(O)c21`, for which, in assay [1], the Potency was 54.5 µM (active). Moreover, in assay [3], the outcome was inactive. For the same compound, the Potency result (in assay [7]; in [4]; in [8]; with Aromatase (Homo sapiens)) was “inactive” in each case.
As to `O=c1[nH]c2ccc(Cl)cc2o1`, the Potency entry in assay [1], in assay [7], in assay [4], in assay [8], in [9] and in assay [6] was “inactive” in each case. The Potency entry (in assay [5]; with Aromatase (Homo sapiens)) was “inactive” throughout. Besides, in assay [3], the result was inactive.
